Screens (PubChem BioAssay)
WRN helicase inh = inhibitors of human WRN helicase; WRN helicase unwinding, fluorescent forked duplex, kinetic; Potency, µM (top dose mostly 114 µM), for inactives: at the top dose activity change, negative = inhibition, hits mostly inhibitors; 360,000 tested, 0.46% active; further: on the % scale 0 is the no-effect control and ±100 the full control effect; nearly all actives have a fitted effect of over 55% in size
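Screening of the MLSMR collection measured strand separation of a quenched forked DNA duplex (100 nM) by 20 nM WRN with 2 mM ATP, all final. Compounds were preincubated with enzyme 15 min at room temperature.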
POLB inh = DNA polymerase beta (human) inhibition; 340,000 tested, 1.3% active; Potency, µM (highest dose often 114 µM), inactives show at the top dose activity change, negative = inhibition, hits mostly inhibitors; P06746; AID 485314; Pol beta primer extension/strand displacement, fluorescence kinetic; further: on the % scale 0 is the no-effect control and ±100 the full control effect
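Pol beta (10 nM) and compounds were preincubated 15 min at room temperature, then 50 nM substrate (final) started primer extension/strand displacement. Reads were taken at 0 and 10 min; concentration-response data were fitted to a four-parameter Hill equation.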
Pol eta inh = inhibitors of human DNA polymerase eta | recombinant Pol eta, fluorescent DNA replication assay | Potency, µM (doses to about 114 µM), for inactives: at the highest dose activity change, negative = inhibition, most hits filed as inhibitors | 390,000 tested, 1.2% active | Q9Y253 | AID 588591; further: on the % scale 0 is the no-effect control and ±100 the full control effect
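Fluorescent replication assay: 50 nM final substrate added after a 15 min room-temperature compound preincubation with 10 nM enzyme. Signal taken at 0 min and again at 10 min.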
L3MBTL1 inh = blocks human L3MBTL1; Potency, µM (titrated, usually from 57.1 µM), for inactives: at the top dose activity, negative = inhibition, most hits filed as inhibitors; 230,000 tested, 0.66% active; AlphaScreen L3MBTL1–H3K9me1 peptide binding; further: on the % scale 0 is the no-effect control and ±100 the full control effect; nearly all actives have a fitted effect of over 60% in size
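AlphaScreen proximity signal between nickel-chelate acceptor and streptavidin donor beads (final 10 ug/mL) reports binding of 50 nM L3MBTL1 to 75 nM biotin-H3 K9me1 peptide; complex incubated with compounds 30 min at room temperature; cefsulodin titration as control.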
POLK inh = inhibitors of human DNA polymerase kappa; 400,000 tested, 0.53% active; Q9UBT6; Potency, µM (titrated, usually from 107 µM), inactives show at the highest dose activity, negative = inhibition, most hits filed as inhibitors; purified Pol kappa, fluorescent DNA synthesis assay, 10 min; AID 588579; further: on the % scale 0 is the no-effect control and ±100 the full control effect
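Inhibition of 10 nM Pol kappa is measured by a fluorescent read-out at 0 and 10 min following addition of 50 nM substrate (final), with a 15-min room-temperature compound preincubation.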
POLI inh = blocks human DNA polymerase iota activity. Q9UNA4. Pol iota fluorescent replication assay, 10 min. Potency, µM (doses to about 115 µM), for inactives: at the top dose activity, negative = inhibition, most hits filed as inhibitors. 390,000 tested, 1% active. AID 588590
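Pol iota at 10 nM preincubated 15 min with compounds at room temperature; reaction started with fluorescent substrate, 50 nM final. Fluorescence read kinetically at 0 and 10 min; buffer-only wells as negative control.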
* marks the source's active call; other numbers are inactive results; ! = a repeat was not active; [ ] = remark or other dose. Rows were chosen to be rich in hits. Some 2.5% of all compounds tested hit in one or more screens of this group. The call rests on the fitted dose curve; in most records, active means well fitted curve in the direction sought with a large enough effect; inconclusive means small, poorly fitted or top-dose-only effect, or another doubt; inactive means no such curve, though single readings can be large; an effect the other way counts as inactive or inconclusive. Potency means the concentration at half of the fitted maximal effect.

`CC(=O)Nc1c(C(=O)O)[nH]c2ccccc12` gave WRN helicase inh 1%, POLB inh 19%, Pol eta inh -10%, L3MBTL1 inh 4%, POLK inh 7% and POLI inh -5%.
For O=c1c2ccccc2oc2ccc(-c3ccoc3)cc12 the results were POLK inh inconclusive and POLI inh 14µM*.
Screening Cc1coc2cc3oc(=O)c(CCC(=O)NCCN4CCOCC4)c(C)c3cc12 returned WRN helicase inh 7%, POLB inh -2%, Pol eta inh -6%, POLK inh inconclusive and POLI inh 89µM*.
`COc1ccc2cc(C(=O)NCc3ccccc3)c(=O)oc2c1` gave WRN helicase inh 7%, POLB inh -5%, Pol eta inh -16%, POLK inh -1% and POLI inh -13%.
Screening CCCC(CCC(=O)Nc1cc([N+](=O)[O-])ccc1O)C(=O)O (stereo not drawn) returned WRN helicase inh -5%, POLB inh 22µM*, Pol eta inh 5%, L3MBTL1 inh inconclusive, POLK inh -15% and POLI inh -11%.
COc1ccccc1NS(=O)(=O)c1cccc(-n2c(O)c(C=Nc3ccccc3C(=O)O)c3ccccc3c2=O)c1 was read as WRN helicase inh 50µM*, POLB inh 56µM*, Pol eta inh 20µM*, L3MBTL1 inh -20%, POLK inh -42% and POLI inh inconclusive.
Screening CC(C)CCNC(=O)Cn1c(-c2cccs2)cc2cc(F)ccc21 returned POLB inh 0%, Pol eta inh -18%, POLK inh -12% and POLI inh 14%.
Screening COc1ccc(-c2ccc(SCC(=O)Nc3cccc(C(C)=O)c3)nn2)cc1OC returned WRN helicase inh 5%, POLB inh 16µM*, Pol eta inh inconclusive, POLK inh inconclusive and POLI inh 28µM*.
`CC1CCN(C(=O)c2ccc([N+](=O)[O-])o2)CC1` gave WRN helicase inh 6%[57.1 µM], POLB inh 19%, Pol eta inh 2%, POLK inh -11% and POLI inh 20%.
Screening C[n+]1ccc(/C=C/c2ccc(Br)cc2)cc1 returned WRN helicase inh -16%, POLB inh -31%, Pol eta inh -25%, L3MBTL1 inh 2%, POLK inh 89µM* and POLI inh inconclusive.
O=C(CCn1c(=S)[nH]c2ccccc2c1=O)Nc1cccc(Cl)c1 was read as WRN helicase inh -6%, POLB inh 0%, Pol eta inh -18%, POLK inh -7% and POLI inh 28%.
Screening CS(=O)(=O)N1Cc2ccccc2CC1C(=O)OCC(=O)NCCc1ccc(S(N)(=O)=O)cc1 (stereo not drawn) returned WRN helicase inh -23%, Pol eta inh -15%, L3MBTL1 inh -7%, POLK inh -3% and POLI inh 29%.
O=C(Nc1ccc(C2=NCCN2)cc1)c1ccc(Cl)c(C(=O)Nc2ccc(C3=NCCN3)cc2)c1 was read as POLB inh 50µM* and L3MBTL1 inh -21%.
For CCOC(=O)c1c(NC(=O)C2C3C=CC(C3)C2(C)C(=O)O)sc2c1CCCC2 (stereo not drawn) the results were WRN helicase inh -19%[57.1 µM], POLB inh 22µM*, Pol eta inh 20µM*, L3MBTL1 inh -15%, POLK inh inconclusive and POLI inh -31%.
`CC(C)c1nn2c(=O)cc(COC(=O)c3ccc(NC(=O)C4CCCCC4)cc3)nc2s1` gave POLB inh 12%, Pol eta inh 79µM*, POLK inh -6%[60.1 µM] and POLI inh 18%.
Cc1ccc(N2C(=O)CSC2=S)cc1C was read as WRN helicase inh -10%, POLB inh 23%, Pol eta inh -20%, L3MBTL1 inh -16%, POLK inh 2% and POLI inh -4%.
`Cc1ccc(-c2cc(C(=O)N/N=C/c3ccc(Cl)cc3)n[nH]2)o1` gave WRN helicase inh -28%, POLB inh 25µM*, Pol eta inh inconclusive, POLK inh -4% and POLI inh inconclusive.
For CC(=O)NS(=O)(=O)c1ccc(NC(=O)COc2ccc(C(=O)c3ccccc3)cc2)cc1 the results were WRN helicase inh -6%, POLB inh 10%, Pol eta inh -12%, L3MBTL1 inh -1%, POLK inh -2% and POLI inh 1%.
Cc1cc(C)n(-c2nc(N(c3ccccc3)c3ccccc3)nc(-n3nc(C)cc3C)n2)n1 was read as WRN helicase inh -11%, POLB inh -8%, Pol eta inh -14%, L3MBTL1 inh 4µM*, POLK inh 3% and POLI inh 7%.
Screening COc1ccc(-c2csc(NC(=O)CSc3nc(C)nc4sc(C(=O)O)c(C)c34)n2)cc1 returned WRN helicase inh inconclusive, POLB inh 7.1µM*, Pol eta inh 22µM*, L3MBTL1 inh 4%, POLK inh 32µM* and POLI inh inconclusive.
Screening CCC(C)Oc1ccc(/C=C/c2[nH]c(=O)[nH]c(=O)c2[N+](=O)[O-])cc1OC (stereo not drawn) returned WRN helicase inh 4%, POLB inh 4%, Pol eta inh -20%, POLK inh -4% and POLI inh inconclusive.
CCOc1ccc(C(=O)Nc2ccc(-c3nc4cc(CC)ccc4o3)cc2)cc1 was read as POLB inh 0%, Pol eta inh -10%, POLK inh -8% and POLI inh 89µM*.
For COc1cccc(-c2coc3c(C)c4oc(=O)c(CC(=O)O)c(C)c4cc23)c1 the results were WRN helicase inh -10%, POLB inh -2%, Pol eta inh -23%, POLK inh -10% and POLI inh 97%.
O=C(/C=C/c1ccccc1)Nc1cc(NC(=O)/C=C/c2ccccc2)cc(C(=O)O)c1 was read as WRN helicase inh -7%[11.6 µM], POLB inh -22%, Pol eta inh 50µM*, L3MBTL1 inh -3%, POLK inh -3% and POLI inh 12%.
For CN(C)CCCN1C(=O)c2cccc3c([N+](=O)[O-])ccc(c23)C1=O the results were WRN helicase inh -19%, POLB inh inconclusive, Pol eta inh -17%, L3MBTL1 inh 12%, POLK inh -8% and POLI inh inconclusive.
For CN1CCc2c(sc(NC(=O)c3cc4cc([N+](=O)[O-])ccc4s3)c2C(N)=O)C1 the results were POLB inh 22µM*.
